Assay outcomes deposited in PubChem BioAssay by The Scripps Research Institute Molecular Screening Center.
GPR151 activ = activators of human GPR151; Q8TDV0; PathHunter beta-arrestin GPR151 cells, luminescence; activation, % at 11.2 µM; actives 1% (n = 650,000); AID 1508602; in the data active = activation above about 4.9%;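 note: 0% = median of compound wells and 100% = cells with positive control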
TEAD-YAP block = TEAD-YAP interaction inhibition; HEK-TIYL cells, TEAD-Gal4/YAP UAS-luciferase luminescence; inhibition, % at 9.12 µM; actives 1.4% (n = 640,000); in the data active = inhibition above about 32%;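 note: 0% = median of test compound wells and 100% = reference inhibitor wells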
FBW7 act = activators of human E3 ligase FBW7. AlphaScreen FBW7–phospho-cyclin E peptide binding, activator screen. actives 0.13% (n = 650,000). normalized activity (activation), % at 26.1 µM. Q969H0; in the data active = normalized activity above about 1.9%;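 note: purified mutant Fbw7 with reduced substrate affinity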
MITF primary = inhibitors of human MITF; O75030; AlphaScreen MITF homodimerization, bead proximity signal; inhibition, % at 2.6 µM; actives 0.91% (n = 650,000); AID 1259374; in the data active = inhibition above about 50%;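 note: 0% = vehicle wells with protein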
Target sequence (O75030 whole entry, looked up): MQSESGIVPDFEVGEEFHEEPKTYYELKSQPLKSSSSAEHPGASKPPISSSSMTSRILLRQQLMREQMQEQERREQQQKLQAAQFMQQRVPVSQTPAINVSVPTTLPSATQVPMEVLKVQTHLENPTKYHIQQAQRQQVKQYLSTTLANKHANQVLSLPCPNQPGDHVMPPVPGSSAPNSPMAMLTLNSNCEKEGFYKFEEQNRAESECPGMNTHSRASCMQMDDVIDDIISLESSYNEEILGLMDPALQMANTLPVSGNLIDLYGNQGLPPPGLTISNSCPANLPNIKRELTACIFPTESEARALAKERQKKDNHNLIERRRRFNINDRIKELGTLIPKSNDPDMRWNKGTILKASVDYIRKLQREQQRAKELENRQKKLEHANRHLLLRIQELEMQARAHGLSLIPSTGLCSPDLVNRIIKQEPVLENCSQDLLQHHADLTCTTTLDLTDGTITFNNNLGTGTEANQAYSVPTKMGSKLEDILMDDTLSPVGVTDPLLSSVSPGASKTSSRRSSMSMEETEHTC
GPR151 confirm = human GPR151 activation, confirmation screen; shares compounds with GPR151 activ; GPR151 PathHunter beta-arrestin cells, luminescence, 90 min; % of EA-reagent control over plate median; activation, % at 11.2 µM; 6,700 tested, under 10 active;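 active = mean percent activation across replicates above the confirmation screen cutoff of 4.91%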
GPR119 counter = counter-screen for GPR151 activators: effect on human GPR119 | shares compounds with GPR151 activ | GPR119 PathHunter beta-arrestin cells, luminescence, 90 min; 0 = compound-well median, 100 = enzyme-acceptor control | activation, % at 11.2 µM | actives 0.3% (n = 6,700);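 active = mean percent activation in the counterscreen above 29.09%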;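 note: counterscreen on off-target GPR119 to flag nonselective hits from the GPR151 activator screen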
* = called active by the depositor; · = no result given. Only some compounds are listed: those with a hit (about 3.4% of all), similar ones and a draw of the others.

SMILES	GPR151 activ	TEAD-YAP block	FBW7 act	MITF primary	GPR151 confirm	GPR119 counter
CC(C)CCN1C(=O)CC(NNC(=O)c2ccc(F)cc2)C1=O (centres undefined)	5.7*	-8	0	0	1	2
CCOc1ccc(CNC(=O)Cc2cn(C)c3ccccc23)cc1	0	5	0	18	·	·
Nc1c(C(=O)c2ccc(Br)s2)oc2ccc(Cl)cc12	0	-7	0	7	·	·
N#CC(C#N)=C1C=CC=CN1/C(=C\c1ccccc1)C(=O)c1ccccc1	1	-5	1	12	·	·
Cc1sc2nc(Cc3ccccc3)n(C3CCN(CC(N)=O)CC3)c(=O)c2c1C	6.1*	0	0	5	1	-8
O=C(Nc1cccc(F)c1)C1CCCCN1S(=O)(=O)c1cccc2nsnc12 (centres undefined)	2	0	0	21	·	·
Cc1ccc(-c2nc(CSCC(=O)N3CCOCC3)c(C)o2)cc1	5.0*	-11	0	-18	1	-6
Nc1ccccc1S(=O)(=O)Nc1ccccc1	5.0*	6	0	1	-1	-10
C=CCONC(=O)Nc1ccccc1[N+](=O)[O-]	1	-42	0	-13	·	·
COc1ccc(C(=O)c2sc3nc(C)cc(-c4cccs4)c3c2N)cc1OC	6.9*	-5	0	-17	-1	9
Cc1c(Cl)cccc1N1COc2ccc3c(C)cc(=O)oc3c2C1	-1	3	1	5	·	·
Cc1ccc(S(=O)(=O)N(CC(=O)N2CCOCC2)CC(=O)N2CCOCC2)cc1	6.6*	-9	0	-14	2	-1
c1ccc(Cn2nnnc2C(c2ccncc2)N2CCN(C3CCCCC3)CC2)cc1 (centres undefined)	-1	3	0	-8	·	·
COc1cc(/C=c2\sc3nc(=O)c(C)nn3c2=O)ccc1OC(C)=O	14*	3	0	4	0	-1
COC(=O)c1ccc(C)c(NS(=O)(=O)c2ccccc2[N+](=O)[O-])c1	0	-4	0	-4	·	·
COc1ccccc1NC(=O)c1c(NC(=O)C(C)(C)C)sc2c1CCC(C)C2 (centres undefined)	1	-12	0	8	·	·
CC(=O)c1cc(C)ccc1OC(=O)c1ccc([N+](=O)[O-])cc1	6.4*	-1	0	8	1	-9
Cc1ccc(-n2cc3c(c(C#N)c2=N)CC(C)(C)CC3=O)cc1C	4	-9	0	14	·	·
O=C(CN1CCN(C/C=C/c2ccccc2)CC1)Nc1ccccc1F	0	4	0	-5	·	·
Cc1ccccc1S(=O)(=O)Cc1ccc(C(=O)NC2CCCCC2)o1	7.1*	13	0	6	0	-9
COc1ccccc1N=c1scc(-c2ccc3c(c2)NC(=O)CO3)n1CC1CCCO1 (centres undefined)	4	1	1	26	·	·
O=C(N/N=C/c1cccc2ccccc12)c1ccc2c(c1)OCO2	-1	14	0	3	·	·
CN(C)c1cccc(Nc2nc(Nc3ccccc3)c3ncn(-c4ccsc4)c3n2)c1	5.6*	-67	0	9	-1	-8
c1coc(Cn2nnnc2CN2CCN(C3CCCC3)CC2)c1	1	-2	0	-1	·	·
CCNc1nc(NCCCN2CCCC2=O)c2ncn(C(C)C)c2n1	5.4*	8	0	4	0	-8
SMILES	GPR151 activ	TEAD-YAP block	FBW7 act	MITF primary	GPR151 confirm	GPR119 counter
COC(=O)c1ccccc1NC(=O)Nc1nnc(N2CC(C)CC(C)C2)s1 (centres undefined)	6.6*	3	0	11	-1	-7
Cc1ccc(OCC(=O)Nc2nnc(S(=O)(=O)NCc3ccccc3)s2)cc1	8.7*	-26	0	-9	1	-1
CCOC(=O)c1ccccc1NC(=O)c1cnc(N2CCN(c3ccccn3)CC2)c2ccccc12	0	9	0	-6	·	·
CCOC(=O)C1CCCN(c2c(NCCCc3ccccc3)c(=O)c2=O)C1 (centres undefined)	0	-13	0	6	·	·
CCCCN(C)c1nnc(NC(=O)Nc2ccc(Cl)cc2)s1	7.5*	-11	0	5	1	1
COc1ccc2c(c1)-c1c(ssc1=S)C(C)(C)N2C(=O)Cc1ccccc1	6.3*	-16	-1	16	1	10
c1ccc(CN2CCC(Nc3nc(-c4cccs4)nc4c3ncn4-c3ccccc3)CC2)cc1	1	14	0	10	·	·
CCOc1ccc(-n2c(SCC(=O)Nc3cc(C)on3)nc3c(c2=O)SCC3)cc1	5.1*	-38	0	4	1	5
Cc1nc(SCC(O)CCl)c([N+](=O)[O-])[nH]1 (centres undefined)	8.5*	-3	0	2	0	1
COc1ccc(-c2cc3nc(C)c(CCC(=O)Nc4ncccc4C)c(C)n3n2)c(OC)c1	-1	16	1	17	·	·
CCOc1ccc(-n2c(O)c(C=NC(C)CC)c(=O)[nH]c2=O)cc1 (centres undefined)	0	6	0	1	·	·
Oc1oc(-c2ccccc2Br)nc1C=Nc1ccc(Cl)cc1Cl	2	9	0	-4	·	·
COc1ccccc1Nc1c(-c2ccc(C)c(C)c2)c(=O)c1=O	0	-10	1	16	·	·
Fc1ccc(C2CC(c3ccc(Br)cc3)=NN2c2nc(-c3ccccc3)c3cc(Br)ccc3n2)cc1 (centres undefined)	5.8*	5	0	-2	0	2
CCOC(=O)c1c(NC(=O)CN2CCOCC2)sc(C(C)=O)c1C	8.4*	7	0	24	0	9
Cc1ccc2c(c1)-c1c(cnn1CC(=O)Nc1ccc(C)c(F)c1)CO2	0	-6	0	-10	·	·
Cc1c(Cl)cccc1NC(=O)c1cc([N+](=O)[O-])ccc1N1CCN(C)CC1	6.2*	11	0	0	1	19
CCCC(=O)Oc1coc(CSc2nnc(NC(=O)C3CC3)s2)cc1=O	5.4*	14	0	11	-1	-4
CCCCn1c(CNC(=O)c2ccc(C)c(C)c2)nnc1SCC(=O)Nc1sc2c(c1C(=O)OCC)CCC2	-1	-4	0	0	·	·
O=S(=O)(NCCSCc1ccccc1Cl)c1ccc2c(c1)OCCO2	-1	3	0	12	·	·
COC(=O)c1c(NC(=O)c2ccc3c(c2)OCO3)sc(C(=O)N2CCCCC2)c1C	7.5*	0	0	3	1	8
C=CCN1C(=O)/C(=C/c2ccc(OCC(=O)O)cc2)S/C1=N/c1nccs1	7.0*	-1	0	6	2	4
O=C(COc1ccc2c(c1)C(=O)CC2)NCc1cccs1	-1	-11	0	-4	·	·
